In the library only some 11% were active in any assay of this set; here they are far more common.
USP28 block – inhibitors of human USP28 deubiquitinase; purified USP28, Ub-rhodamine cleavage fluorescence, 30 min; inhibition, % at 25 µM; 3% of 47,000 active; AID 1645857, 2021
OTUD3 inh – inhibitors of human OTUD3 deubiquitinase. OTU domain-containing protein 3 (Homo sapiens), Q5T2D3. purified OTUD3, Ub-rhodamine fluorescence, 2 h. inhibition, % at 25 µM. 0.7% of 47,000 active
USP30 block – inhibitors of human USP30 deubiquitinase; 5.3% of 47,000 active; purified USP30, Ub-rhodamine cleavage fluorescence; inhibition, % at 25 µM; Ubiquitin carboxyl-terminal hydrolase 30 (Homo sapiens), Q70CQ3; AID 1645860, 2021
Target sequence (Q70CQ3 whole entry, looked up): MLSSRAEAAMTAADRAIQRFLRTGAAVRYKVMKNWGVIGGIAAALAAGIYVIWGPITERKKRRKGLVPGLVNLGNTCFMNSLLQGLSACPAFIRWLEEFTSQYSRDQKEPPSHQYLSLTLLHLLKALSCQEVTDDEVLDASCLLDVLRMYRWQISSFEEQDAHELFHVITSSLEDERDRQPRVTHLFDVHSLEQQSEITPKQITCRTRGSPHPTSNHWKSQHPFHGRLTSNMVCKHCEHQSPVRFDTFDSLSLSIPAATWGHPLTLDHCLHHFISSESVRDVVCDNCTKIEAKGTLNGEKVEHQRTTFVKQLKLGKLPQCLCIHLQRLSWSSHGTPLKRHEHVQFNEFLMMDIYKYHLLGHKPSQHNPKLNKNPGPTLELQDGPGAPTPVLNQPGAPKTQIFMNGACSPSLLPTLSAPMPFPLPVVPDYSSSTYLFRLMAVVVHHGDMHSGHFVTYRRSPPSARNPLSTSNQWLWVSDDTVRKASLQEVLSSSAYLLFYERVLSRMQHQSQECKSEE
USP17 block – inhibitors of human USP17 deubiquitinase; Ubiquitin carboxyl-terminal hydrolase 17-like protein 5 (Homo sapiens), A8MUK1; 6.5% of 47,000 active; inhibition, % at 50 µM; purified USP17, Ub-rhodamine cleavage fluorescence, 3 h
* hit, by the source's call; i = inactive; x = no result given. No stated cut-off is given here; in the data, active means inhibition above about 30%; inactive means the rest.

SMILES | USP28 block | OTUD3 inh | USP30 block | USP17 block
CC(C)Cn1c(=O)c2sccc2n2c(CCC(=O)NCCc3ccccc3)nnc12 | -4 | -3 | -6 | -2
O=C(NCc1ccco1)N1CCCn2nc(-c3cccnc3)cc2C1 | -12 | -11 | -56 | 31*
COCC(=O)NC(Cc1ccccc1)c1nc2ccccc2n1Cc1ccccc1F (centres undefined) | -5 | -9 | -3 | 1
O=C(O)CC1(CC(=O)NCc2ccc(C(F)(F)F)cc2)CCCCC1 | 12 | 10 | 32* | 16
O=C(CC1C(=O)N(C2CCCC2)c2nc3ccccc3n21)Nc1ccc(F)cc1 (centres undefined) | -13 | -10 | -3 | -8
COc1ccc(OC)c(NC(=O)C2c3ccccc3C(=O)N(C3CCCC3)C2c2cccs2)c1 (centres undefined) | -5 | 0 | 4 | -1
COc1ccc(-c2nc3n(n2)C(CC(=O)Nc2cccc4ccccc24)C(=O)N3)cc1 (centres undefined) | 27 | 19 | 52* | 25
Cc1ccc(NCc2cc(=O)n3cc(C)ccc3n2)c(C)c1 | -12 | -12 | -113 | -3
O=C(CSc1nnc(-c2ccc3c(c2)OCCO3)o1)N1CCCc2ccccc21 | 14 | 7 | 27 | -31
CN1CCN(C(=O)c2cc(-c3cnc(-c4cccc(F)c4)nc3)cn2C)CC1 | -6 | -3 | 3 | -11
Cn1cnnc1Sc1ncnc(N)c1[N+](=O)[O-] | 9 | 28 | 34* | 3
O=C(CSc1nnc2ccc(-c3ccc4c(c3)OCO4)nn12)NCC1CCCO1 (centres undefined) | 10 | 23 | 42* | x
COc1ccc(C(=O)Nc2ccc3c(c2)N(C(=O)C2CC2)CCC3)cc1OC | 33* | 10 | 22 | 6
CCN(CC)C(=O)CN1CCCC(c2ncncc2-c2cc(C)no2)C1 (centres undefined) | 6 | 30* | 23 | 11
Cc1cc(C)c2sc(N(CCCn3ccnc3)C(=O)Cc3ccccc3)nc2c1 | 40* | 35* | 92* | x
Cc1ccc(C(=O)C2CC(=O)Nc3c2c(C)nn3-c2ccc(C)c(C)c2)s1 (centres undefined) | 12 | -1 | 50* | 70*
CCNc1nc(SCc2ccc(C)cc2)nc2c1CCCC2 | 27 | 11 | 39* | 18
COc1ccc(-c2noc(CC(=O)Nc3cccc(C#N)c3)n2)cc1 | 0 | 0 | 18 | 39*
O=C(CNC(=O)c1cc2ccccc2o1)Nc1cccc(F)c1 | 11 | -5 | 46* | -3
CC(C)N(C(=O)Cn1c(=O)[nH]c2ccccc21)c1ccccc1 | 9 | 7 | 15 | 58*
Cn1nc(-c2ccccc2)c(CO)c1Sc1ccccc1Cl | 8 | -5 | 6 | 49*
O=C(CCCCn1c(=O)c2ccccc2n(CC(=O)Nc2ccc(Br)cc2F)c1=O)NCc1ccco1 | -250 | -172 | i | -134
COc1ccccc1CCNC(=O)c1cc(C2CC2)nc2c1cnn2C(C)C | 15 | 15 | -6 | 2
O=C(COc1ccc(Cl)cc1)NCc1nnc(SCC(=O)Nc2nc3ccccc3s2)o1 | 16 | -20 | -75 | 33*
O=C(COc1ccc(N2CC(C(=O)NCc3ccccc3)CC2=O)cc1)Nc1ccc(F)cc1 (centres undefined) | 23 | 12 | 58* | 60*
SMILES | USP28 block | OTUD3 inh | USP30 block | USP17 block
COc1ccc(C)cc1NC(=O)C1CC(=O)Nc2nc(SCc3ccccc3)nn21 (centres undefined) | 6 | 8 | -6 | 53*
Cc1cc(=O)n2[nH]c(CNc3cccc(Cl)c3)nc2n1 | 0 | 5 | -19 | -14
O=c1c(-c2nc(C3CC3)no2)cccn1Cc1nc(-c2ccccc2Cl)no1 | -14 | -24 | -138 | -17
Cc1ccc(NC(=O)CNC(=O)c2cc3ccccc3o2)cc1F | 3 | 8 | -9 | -5
COc1cccc(NC(=O)CSc2nnc(-c3ccc(OC)c(OC)c3)c(-c3ccc(OC)c(OC)c3)n2)c1 | -15 | -7 | -22 | -17
COc1ccc(CCNC(=O)C2CCCN(S(=O)(=O)N3CCC(C)CC3)C2)c(OC)c1 (centres undefined) | 10 | 14 | 33* | 17
Cc1cc(-c2cnc(N3CCCC3)nc2C2CCN(C(=O)c3ccccn3)CC2)on1 | -4 | 2 | 14 | 1
CC(C)CC1NC(=O)C2CC(O)CN2C1=O (centres undefined) | 20 | 13 | 37* | 19
CCn1nccc1C1CCCN1S(=O)(=O)c1ccc2c(c1)OCCO2 (centres undefined) | 0 | 2 | 8 | -7
O=C(Cn1ncc2c(N3CCCCCC3)ncnc21)NCc1ccccc1 | 26 | 16 | 70* | 29
COc1ccc(Cn2nnc(C(=O)NC3CCCCC3)c2-n2cccc2)cc1 | 42* | 22 | 11 | 48*
O=C(COC(=O)c1n[nH]c2ccccc12)Nc1ccc2c(c1)CCC2 | -1 | -2 | 13 | -4
COc1ccc(OC)c(CCNC(=O)C(C)c2c(C)n[nH]c2C)c1 (centres undefined) | 8 | 12 | 13 | 10
CCc1ccc(C2c3c(oc4ccccc4c3=O)C(=O)N2c2nncs2)cc1 (centres undefined) | -4 | -6 | 2 | 51*
CC(=O)c1ccc(NC(=O)COc2nsnc2N2CCOCC2)cc1 | 18 | 5 | -3 | 9
Cc1ccc(NC(=O)c2cc(-c3ccccc3)c(N3CCOCC3)s2)cc1 | 0 | 2 | -32 | -10
Cc1c(C)n(-c2ccccc2)c2ncn(CC(=O)NC(C)c3ccccc3)c(=O)c12 (centres undefined) | 15 | 45* | 75* | x
COc1cc(O)c2c(c1O)C(=O)c1cc(C)ncc1C2=O | 2 | -17 | -35 | 43*
O=C(O)c1ccccc1C(=O)Nc1ccc(SC(C(=O)Nc2cccc(Cl)c2)c2ccccc2)cc1 (centres undefined) | 34* | 28 | 17 | 51*
O=C(NCc1cccc(C(F)(F)F)c1)c1ccc(-n2cccn2)nc1 | 6 | 8 | 32* | 7
Cc1cc(C)cc(-n2ccn3c(CCC(=O)Nc4ccc(F)cc4)nnc3c2=O)c1 | 16 | 19 | 49* | 22
O=C(Cn1cc(C(=O)C(F)(F)F)c2ccccc21)N1CCc2ccccc21 | 28 | 23 | 37* | 52*
CCOc1ncccc1C(=O)OCC(=O)c1ccc(C)c(C)c1 | 38* | 3 | -2 | -6
Cc1nc(S/C(=C\c2ccc(OC(C)C)cc2)C(=O)O)n[nH]1 | 0 | 6 | 12 | 12
Cc1cccc(N(C)C(=O)Cn2cccc(S(=O)(=O)N3CCCC3)c2=O)c1 | -12 | 9 | -6 | -5
CCOc1cccc(CNc2nc3ccncc3n(Cc3ccccc3)c2=O)c1 | -15 | -12 | 36* | 28
Cc1nnc2c(NC(=O)c3cc(F)ccc3F)cccn12 | 6 | 10 | 2 | 14
O=C(CN1CCN(S(=O)(=O)c2ccc3c(c2)OCCCO3)CC1)N1CCCc2ccccc21 | 1 | 1 | 12 | -2
